Compound activity (PubChem)
Tb PFK inh: qHTS Assay to Find Inhibitors of T. brucei phosphofructokinase | ATP-dependent 6-phosphofructokinase (Trypanosoma brucei brucei), O15648 | T. brucei PFK, ADP-Glo luminescence | Potency, µM (top dose mostly 57.5 µM), without a hit: top-dose activity, negative = inhibition, hits mostly inhibitors | hit rate 0.17% among 330,000;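 also: 0% = uninhibited 1x PFK enzyme wells and -100% = no-enzyme wells; nearly all actives have a fitted effect of over 60% in size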
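Compounds were pin-transferred as a titration series up to 57 uM into substrate buffer (0.5 mM F6P, 0.1 mM ATP, pH 8.0), then 1.25 nM PFK was added and reactions ran 45 min before ADP-Glo detection.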
BRCA1 expr up: qHTS Assay to Identify Small Molecule Activators of BRCA1 Expression; MCF7-BRCA1-FFLuc reporter, luminescence, 48 h; response scale: scaled: vehicle 0%, 10 µM genistein 100%; Potency, µM (series often up to 46.1 µM), inactives show at the top dose activation, most hits filed as activators; hit rate 1.1% among 380,000; also: nearly all actives have a fitted effect of over 80% in size
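Activators of BRCA1 expression were detected as increased firefly luciferase luminescence in engineered MCF7 cells after 48 h compound incubation. Signals were scaled to genistein 10 microM as full activation.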
PLK1 PBD block: qHTS for Inhibitors of PLK1-PDB (polo-like kinase 1 - polo-box domain): Primary Screen; Serine/threonine-protein kinase PLK1 (Homo sapiens), P53350; Plk1 PBD binding of FITC phosphopeptide, fluorescence polarization; Potency, µM, inactives show max response, negative = inhibition, hits mostly inhibitors; hit rate 2.8% among 360,000; also: series mostly up to about 57 µM; % is scaled to controls: 0 for no effect and ±100 for the full control effect; nearly all actives have a fitted effect of over 65% in size
Target sequence (P53350 whole entry, looked up, the tested form may be a part): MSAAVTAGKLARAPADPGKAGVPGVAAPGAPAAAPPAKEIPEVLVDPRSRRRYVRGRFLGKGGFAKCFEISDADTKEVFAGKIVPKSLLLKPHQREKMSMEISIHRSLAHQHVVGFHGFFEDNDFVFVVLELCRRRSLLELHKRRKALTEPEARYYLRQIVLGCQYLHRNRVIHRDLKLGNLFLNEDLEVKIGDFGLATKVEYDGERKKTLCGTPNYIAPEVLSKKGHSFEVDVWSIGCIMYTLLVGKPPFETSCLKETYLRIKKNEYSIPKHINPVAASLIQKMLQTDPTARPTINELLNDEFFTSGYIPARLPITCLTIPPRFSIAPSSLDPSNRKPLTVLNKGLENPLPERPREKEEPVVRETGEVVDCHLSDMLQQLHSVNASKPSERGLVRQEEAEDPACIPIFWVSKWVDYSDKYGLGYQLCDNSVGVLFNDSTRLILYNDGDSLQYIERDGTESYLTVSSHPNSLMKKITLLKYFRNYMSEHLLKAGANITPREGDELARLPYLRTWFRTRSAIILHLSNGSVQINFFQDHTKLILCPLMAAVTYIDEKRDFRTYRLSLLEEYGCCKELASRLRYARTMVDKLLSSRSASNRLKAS
VDR inh: Inhibitors of the vitamin D receptor (VDR): qHTS | Vitamin D3 receptor (Homo sapiens), P11473 | VDR-SRC2-3 peptide fluorescence polarization, 2 h | Potency, µM, inactives show max response, negative = inhibition, hits mostly inhibitors | hit rate 0.93% among 400,000 | AID 504847, 2011; also: % is scaled to controls: 0 for no effect and ±100 for the full control effect
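VDR–SRC2-3 interaction, FP format. Cmpds 23 nl via pintool, brief spin, 2 h ambient incubation.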
An asterisk follows results filed as active; ? = inconclusive; . = no result given. This is a sample that favours compounds with a hit; in the whole collection about 3.9% have one here. Calls follow the shape of the dose curve; as a rule, active = well fitted curve in the direction sought with a large enough effect; inconclusive = small, poorly fitted or top-dose-only effect, or another doubt; inactive = no such curve, though single readings can be large; an effect the other way counts as inactive or inconclusive. Potency is read from the fitted curve at half-maximal effect.

SMILES | Tb PFK inh | BRCA1 expr up | PLK1 PBD block | VDR inh
O=C(NC1CCCCCC1)C(=S)N1CCCC1 | 2% | 9% | -7% | -7%
CC(C)C[C@@H](CNCC(=O)[C@H](CC(C)C)NC(=O)c1[nH]cnc1C(=O)N[C@@H](C)CN)NC(=O)c1nc[nH]c1C(=O)N[C@@H](CC(C)C)C(=O)O | . | 3% | 27µM* | ?
CCOC(=O)C1=C(C)C(c2ccc(OC)cc2)NC(=S)N1 (centres undefined) | -3% | -22% | 6µM* | 28µM*
CCc1ccccc1N(CC)C(=O)c1c(C)oc2ncn(C)c(=O)c12 | . | 1% | . | 1%
CCc1ccc(CNc2ccc(O)cc2)cc1 | -18% | -74% | 30µM* | 22µM*
CCN(CC)C(=O)CSc1nc2ccsc2c(=O)n1CCCC(=O)NCCc1ccc(S(N)(=O)=O)cc1 | -2% | -6% | 3.8µM* | ?
CC1(c2ccccc2)CC(C)(C)N2C(=O)/C(=C3\SC(=S)NC3=O)c3cccc1c32 (centres undefined) | 19% | -15% | 24µM* | -1%
O=C(N/N=C/c1c(O)ccc2ccccc12)Nc1ccccc1 | . | -40% | 0% | -15%
O=C(Nc1ccc(S(=O)(=O)Nc2ncccn2)cc1)C12CC3CC(CC(Cl)(C3)C1)C2 | 7% | -3% | -20% | 2%
CCOC1=C2CN(S(=O)(=O)c3ccc(C)cc3)[C@@H](c3ccccc3)C[C@H]2[C@H]2C(=O)N(c3ccccc3)C(=O)[C@H]2C1 | . | 8% | -4% | .
Oc1ccc2ccccc2c1CNc1ccc2ccccc2c1 | . | -81% | -12% | 13%
CCOC(=O)c1cc(-c2nnc(SCC(=O)Nc3ccc(F)cc3)o2)c(C)nc1C | -4% | -44% | 21µM* | ?
CCc1nn2c(=O)cc(COc3ccc(NC(=O)c4ccco4)cc3)nc2s1 | -1% | 7% | 27µM* | -9%
Cc1ccccc1NC(=O)CSc1nnc(-c2ccco2)c(-c2ccco2)n1 | ? | -5% | 27µM* | ?
COc1ccc2nc(N3CCCCC3)c(C#N)cc2c1 | 1% | 11µM* | -27% | 16%
Nc1cccc(N2C(=O)c3cccc4c(N)ccc(c34)C2=O)c1 | 1% | 0% | 11µM* | -1%
COc1cc(S(=O)(=O)NCCc2c(C)[nH]c3ccccc23)c(C)cc1C | . | -26% | . | -12%
O=C(Nc1ccc2c(c1)CCC2)c1cc(F)cc(F)c1 | 0% | 3.2µM* | 6% | -5%
O=C(/C=C/c1ccccc1Cl)N1CCOCC1 | 0% | 32% | 5% | -14%
CC1CCN(S(=O)(=O)c2ccc3c(c2)N(CC(=O)NCc2ccccc2)C(=O)CO3)CC1 | . | 13% | . | 10%
CC(O)(c1cccnc1)c1nc(-c2cccc3cccnc23)cs1 (centres undefined) | . | -18% | -2% | .
COc1ccc(-c2cc(-c3cc(OC)ccc3O)[nH]n2)cc1 | -1% | -4% | 6.7µM* | ?
COc1cccc2c1OC1(C)CC2NC(=O)N1c1cccc(C(=O)Nc2ccc3c(c2)OCCO3)c1 (centres undefined) | 3% | 8% | 30µM* | 5%
COC1=C(Nc2ccc(O)cc2)C(=O)c2ccccc2C1=O | 0% | -86% | -11% | 25µM*
CCOC(=O)c1c(NC(=O)c2cc(-c3ccc(Cl)s3)nc3ccccc23)sc(C(N)=O)c1C | 1% | -17% | -10% | 3%
SMILES | Tb PFK inh | BRCA1 expr up | PLK1 PBD block | VDR inh
Cc1[nH]c2ccccc2c1C(=O)COC(=O)c1ccccc1SCC(=O)N1CCCC1 | . | 2% | . | .
CC(=O)OCc1nc2sc(C)c(C)c2c(=O)[nH]1 | -1% | -6% | -9% | 3%
COc1ccc(CCNC(=O)CCNC(=O)N2CC(=O)Nc3ccccc32)cc1 | -2% | 1% | 21µM* | -25%
Cc1ccc(C(=O)OC(C(=O)Nc2ccc(Cl)cc2C(F)(F)F)c2ccccc2)cc1 (centres undefined) | -5% | -32% | -11% | 3%
CCN1C(=O)c2ccccc2S(=O)(=O)c2ccc(C(=O)NCc3ccccc3OC)cc21 | . | 0% | . | 3%
Cc1ccc(F)cc1C(=O)N1CCCC(C)(C(=O)NS(=O)(=O)C2CC2)C1 (centres undefined) | . | 10% | 0% | .
CCN(CC)S(=O)(=O)c1ccc(N2CCCC2)c(NC(=O)CSCc2c(C)noc2C)c1 | . | -16% | -8% | .
Cc1ccc(NC(=S)N(CCCN2CCOCC2)Cc2cccs2)c(C)c1 | -7% | -11% | 19µM* | -3%
CCc1ccccc1NC(=O)Cn1nc(-c2cc(C)ccc2C)c2c(c1=O)CCCC2 | . | 27% | . | 2%
CCOC(=O)c1cc(-c2ccc(OC)cc2)n[nH]1 | -3% | 11µM* | -7% | -24%
